Among the data in ChEMBL document CHEMBL1961873, “Compounds: GSK PKIS; Assays: Nanosyn kinase panel” (2012) are inhibition values, retold here.

The structures appear in SMILES notation.

Assay [1] concerns the target T1, Tyrosine-protein kinase ITK/TSK (Homo sapiens) (UniProt Q08881).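 Also: values are mean percent inhibition of ITK from the GSK PKIS screen.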
T1 sequence (whole entry): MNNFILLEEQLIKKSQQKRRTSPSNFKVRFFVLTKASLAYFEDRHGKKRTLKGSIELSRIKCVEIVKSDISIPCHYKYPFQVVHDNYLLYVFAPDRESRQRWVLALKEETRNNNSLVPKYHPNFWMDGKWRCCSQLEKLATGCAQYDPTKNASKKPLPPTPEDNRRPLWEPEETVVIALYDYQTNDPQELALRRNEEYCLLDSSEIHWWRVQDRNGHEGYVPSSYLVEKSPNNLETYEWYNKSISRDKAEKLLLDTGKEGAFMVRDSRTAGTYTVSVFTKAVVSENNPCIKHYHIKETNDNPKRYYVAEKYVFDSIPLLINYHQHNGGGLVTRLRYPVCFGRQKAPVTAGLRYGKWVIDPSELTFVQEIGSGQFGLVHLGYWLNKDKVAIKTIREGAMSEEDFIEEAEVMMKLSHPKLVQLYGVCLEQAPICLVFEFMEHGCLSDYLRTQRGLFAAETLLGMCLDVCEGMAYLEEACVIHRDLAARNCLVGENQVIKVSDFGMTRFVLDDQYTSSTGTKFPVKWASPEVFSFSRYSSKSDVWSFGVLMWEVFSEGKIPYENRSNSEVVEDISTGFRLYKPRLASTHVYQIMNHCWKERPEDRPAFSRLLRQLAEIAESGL
Conditions: at 1 µM.

Assay [2] deals with Tyrosine-protein kinase JAK1 (Homo sapiens) (UniProt P23458). As to conditions: at 0.1 µM.
Chain of Tyrosine-protein kinase JAK1 (Homo sapiens) (P23458 whole entry): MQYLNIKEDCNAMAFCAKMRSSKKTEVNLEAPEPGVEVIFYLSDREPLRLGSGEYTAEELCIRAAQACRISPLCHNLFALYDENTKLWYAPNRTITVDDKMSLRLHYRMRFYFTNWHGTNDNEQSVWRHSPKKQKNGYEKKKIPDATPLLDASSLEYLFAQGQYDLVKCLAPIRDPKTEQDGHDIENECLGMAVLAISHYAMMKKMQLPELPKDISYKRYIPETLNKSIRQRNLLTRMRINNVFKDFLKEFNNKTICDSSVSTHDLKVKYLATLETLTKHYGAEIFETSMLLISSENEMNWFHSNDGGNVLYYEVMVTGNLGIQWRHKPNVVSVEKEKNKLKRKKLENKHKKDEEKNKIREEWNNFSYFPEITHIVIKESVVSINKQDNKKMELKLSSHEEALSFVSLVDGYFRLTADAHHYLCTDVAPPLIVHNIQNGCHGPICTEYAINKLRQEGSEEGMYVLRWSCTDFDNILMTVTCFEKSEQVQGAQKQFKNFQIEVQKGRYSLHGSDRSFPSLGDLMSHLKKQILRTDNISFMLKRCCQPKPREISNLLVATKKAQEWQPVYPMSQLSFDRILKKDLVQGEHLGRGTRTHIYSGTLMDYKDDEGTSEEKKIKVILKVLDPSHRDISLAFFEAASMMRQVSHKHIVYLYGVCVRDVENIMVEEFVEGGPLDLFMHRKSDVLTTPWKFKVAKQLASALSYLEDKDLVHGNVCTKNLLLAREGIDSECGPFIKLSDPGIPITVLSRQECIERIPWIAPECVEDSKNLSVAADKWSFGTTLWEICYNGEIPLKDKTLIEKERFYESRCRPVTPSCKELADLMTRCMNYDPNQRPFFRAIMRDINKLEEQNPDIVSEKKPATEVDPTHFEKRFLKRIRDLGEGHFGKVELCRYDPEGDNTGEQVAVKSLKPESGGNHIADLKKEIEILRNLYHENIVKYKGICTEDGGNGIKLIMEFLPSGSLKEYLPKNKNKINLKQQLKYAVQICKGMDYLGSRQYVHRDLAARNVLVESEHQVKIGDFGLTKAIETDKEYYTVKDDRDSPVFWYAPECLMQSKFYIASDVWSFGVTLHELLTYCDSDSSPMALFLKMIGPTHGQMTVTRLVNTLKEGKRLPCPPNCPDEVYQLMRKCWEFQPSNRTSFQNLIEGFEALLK
For assay [3] the target is unchanged. As to conditions: at 1 µM.
The target of assay [4] is Tyrosine-protein kinase JAK2 (Homo sapiens) (UniProt O60674). Conditions: at 0.1 µM.
Assay [5] shares this target. Conditions: at 1 µM.
The target of assay [6] is T2, Tyrosine-protein kinase JAK3 (Homo sapiens) (UniProt P52333).
T2 sequence (whole entry): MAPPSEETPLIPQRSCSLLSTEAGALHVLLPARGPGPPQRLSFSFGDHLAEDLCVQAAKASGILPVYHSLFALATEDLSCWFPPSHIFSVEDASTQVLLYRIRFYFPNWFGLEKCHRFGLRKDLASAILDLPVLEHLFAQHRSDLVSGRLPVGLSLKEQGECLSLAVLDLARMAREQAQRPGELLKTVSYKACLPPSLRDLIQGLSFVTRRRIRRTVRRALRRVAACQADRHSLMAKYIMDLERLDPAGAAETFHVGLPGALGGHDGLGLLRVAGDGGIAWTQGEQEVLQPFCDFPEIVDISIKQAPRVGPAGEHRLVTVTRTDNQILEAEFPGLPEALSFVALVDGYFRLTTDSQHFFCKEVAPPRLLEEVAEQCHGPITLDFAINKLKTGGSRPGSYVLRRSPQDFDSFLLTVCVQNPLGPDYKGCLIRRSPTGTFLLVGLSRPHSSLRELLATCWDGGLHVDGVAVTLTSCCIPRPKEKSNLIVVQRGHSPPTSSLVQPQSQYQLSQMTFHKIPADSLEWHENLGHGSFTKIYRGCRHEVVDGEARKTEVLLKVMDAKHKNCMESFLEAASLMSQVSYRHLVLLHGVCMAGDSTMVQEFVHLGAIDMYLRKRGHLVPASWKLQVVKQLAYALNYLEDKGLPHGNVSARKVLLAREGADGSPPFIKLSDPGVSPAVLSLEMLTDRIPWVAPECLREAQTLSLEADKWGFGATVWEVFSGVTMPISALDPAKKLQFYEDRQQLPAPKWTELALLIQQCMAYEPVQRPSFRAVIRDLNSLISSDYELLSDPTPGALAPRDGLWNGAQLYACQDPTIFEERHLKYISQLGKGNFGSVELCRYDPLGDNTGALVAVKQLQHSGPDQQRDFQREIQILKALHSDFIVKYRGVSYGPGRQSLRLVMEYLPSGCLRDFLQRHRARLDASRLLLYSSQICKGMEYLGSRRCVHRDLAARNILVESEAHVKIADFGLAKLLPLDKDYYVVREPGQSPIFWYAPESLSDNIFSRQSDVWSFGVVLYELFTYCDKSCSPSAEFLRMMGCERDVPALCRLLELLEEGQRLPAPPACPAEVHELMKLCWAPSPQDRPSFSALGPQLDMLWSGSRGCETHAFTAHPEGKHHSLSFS
As to conditions: at 0.1 µM.

Assay [7] concerns the target T2, Tyrosine-protein kinase JAK3 (Homo sapiens). Conditions: at 1 µM.
The target of assay [8] is Vascular endothelial growth factor receptor 2 (Homo sapiens) (UniProt P35968). Conditions: at 0.1 µM.
Chain of Vascular endothelial growth factor receptor 2 (Homo sapiens) (P35968 whole entry): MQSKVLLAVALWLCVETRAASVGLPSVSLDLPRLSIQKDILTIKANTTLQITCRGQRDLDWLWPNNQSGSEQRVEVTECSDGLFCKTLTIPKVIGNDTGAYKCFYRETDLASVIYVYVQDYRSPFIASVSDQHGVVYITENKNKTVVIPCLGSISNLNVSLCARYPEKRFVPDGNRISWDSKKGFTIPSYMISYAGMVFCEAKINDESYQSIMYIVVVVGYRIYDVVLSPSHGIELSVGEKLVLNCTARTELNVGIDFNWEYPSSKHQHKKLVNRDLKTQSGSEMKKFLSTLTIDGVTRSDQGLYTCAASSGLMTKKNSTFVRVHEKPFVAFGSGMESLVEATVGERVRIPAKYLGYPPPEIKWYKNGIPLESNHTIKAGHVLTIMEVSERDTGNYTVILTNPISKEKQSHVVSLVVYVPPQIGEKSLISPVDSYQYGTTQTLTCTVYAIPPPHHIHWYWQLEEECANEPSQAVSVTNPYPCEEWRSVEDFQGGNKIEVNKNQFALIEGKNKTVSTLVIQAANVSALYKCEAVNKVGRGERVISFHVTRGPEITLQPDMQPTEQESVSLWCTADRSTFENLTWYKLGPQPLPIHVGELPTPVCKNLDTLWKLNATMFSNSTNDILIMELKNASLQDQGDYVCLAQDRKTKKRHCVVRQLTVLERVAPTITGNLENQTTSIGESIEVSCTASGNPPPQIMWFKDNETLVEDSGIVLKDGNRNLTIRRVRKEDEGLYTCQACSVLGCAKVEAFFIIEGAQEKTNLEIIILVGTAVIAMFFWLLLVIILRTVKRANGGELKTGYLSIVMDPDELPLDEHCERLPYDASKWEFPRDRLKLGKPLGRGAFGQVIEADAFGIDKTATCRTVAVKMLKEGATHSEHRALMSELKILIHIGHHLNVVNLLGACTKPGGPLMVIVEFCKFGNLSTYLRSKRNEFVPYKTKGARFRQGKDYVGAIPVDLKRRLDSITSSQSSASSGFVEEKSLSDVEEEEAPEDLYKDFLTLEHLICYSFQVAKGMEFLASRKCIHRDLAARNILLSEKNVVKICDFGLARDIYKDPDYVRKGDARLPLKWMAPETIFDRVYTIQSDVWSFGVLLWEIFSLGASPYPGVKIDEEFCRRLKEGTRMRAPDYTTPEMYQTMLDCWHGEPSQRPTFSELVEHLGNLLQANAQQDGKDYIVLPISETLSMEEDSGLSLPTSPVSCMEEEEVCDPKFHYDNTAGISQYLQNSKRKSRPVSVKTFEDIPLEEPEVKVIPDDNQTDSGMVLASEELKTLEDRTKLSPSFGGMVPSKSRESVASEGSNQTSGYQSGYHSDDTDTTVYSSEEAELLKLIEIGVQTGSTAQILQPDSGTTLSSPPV
For assay [9] the target is unchanged. Conditions: at 1 µM.
Assay [10] addresses Mast/stem cell growth factor receptor Kit (Homo sapiens) (UniProt P10721). As to conditions: at 0.1 µM.
Assay [11] has the same target. Conditions: at 1 µM.
Assay [12] relates to Mast/stem cell growth factor receptor Kit (Homo sapiens), P10721 [D816V]. As to conditions: at 0.1 µM.
Chain of Mast/stem cell growth factor receptor Kit (Homo sapiens), P10721 [D816V] (P10721 whole entry D816V): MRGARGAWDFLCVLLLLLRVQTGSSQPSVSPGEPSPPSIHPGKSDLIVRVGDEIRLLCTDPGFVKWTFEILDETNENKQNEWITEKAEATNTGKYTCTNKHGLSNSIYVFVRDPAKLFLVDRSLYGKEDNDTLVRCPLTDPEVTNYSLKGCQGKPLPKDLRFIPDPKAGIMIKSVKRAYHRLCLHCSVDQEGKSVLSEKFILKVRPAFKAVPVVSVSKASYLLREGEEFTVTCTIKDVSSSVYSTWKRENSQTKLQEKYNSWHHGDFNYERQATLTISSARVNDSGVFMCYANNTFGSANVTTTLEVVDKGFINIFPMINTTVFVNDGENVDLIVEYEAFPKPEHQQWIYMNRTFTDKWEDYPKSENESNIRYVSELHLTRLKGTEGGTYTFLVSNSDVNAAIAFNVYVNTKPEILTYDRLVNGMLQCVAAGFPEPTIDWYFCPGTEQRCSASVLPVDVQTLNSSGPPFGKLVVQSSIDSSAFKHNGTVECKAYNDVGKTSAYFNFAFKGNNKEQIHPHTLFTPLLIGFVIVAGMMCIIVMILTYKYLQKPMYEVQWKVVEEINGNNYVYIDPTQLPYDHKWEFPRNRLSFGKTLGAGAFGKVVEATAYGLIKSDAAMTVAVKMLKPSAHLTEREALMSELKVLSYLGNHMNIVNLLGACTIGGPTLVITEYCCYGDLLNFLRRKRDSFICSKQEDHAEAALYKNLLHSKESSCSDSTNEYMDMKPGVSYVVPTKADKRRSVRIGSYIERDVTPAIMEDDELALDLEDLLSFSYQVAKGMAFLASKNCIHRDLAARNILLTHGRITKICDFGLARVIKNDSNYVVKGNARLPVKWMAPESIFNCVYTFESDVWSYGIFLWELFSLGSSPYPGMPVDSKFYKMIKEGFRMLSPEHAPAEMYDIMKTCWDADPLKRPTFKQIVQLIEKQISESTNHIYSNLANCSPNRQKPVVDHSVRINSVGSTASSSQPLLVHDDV
Assay [13] shares this test system. As to conditions: at 1 µM.
Assay [14] relates to Mast/stem cell growth factor receptor Kit (Homo sapiens), P10721 [T670I]. Conditions: at 0.1 µM.
Chain of Mast/stem cell growth factor receptor Kit (Homo sapiens), P10721 [T670I] (P10721 whole entry T670I): as the sequence (P10721 whole entry D816V) above, with T670I, V816D counted along it
Assay [15] has the same test system. Conditions: at 1 µM.
Assay [16] has as its system Mast/stem cell growth factor receptor Kit (Homo sapiens), P10721 [V560G]. As to conditions: at 0.1 µM.
The test system is the same in assay [17]. As to conditions: at 1 µM.
For assay [18], the target named is Tyrosine-protein kinase Lck (Homo sapiens) (UniProt P06239). As to conditions: at 0.1 µM.
Chain of Tyrosine-protein kinase Lck (Homo sapiens) (P06239 2-509 limits assumed): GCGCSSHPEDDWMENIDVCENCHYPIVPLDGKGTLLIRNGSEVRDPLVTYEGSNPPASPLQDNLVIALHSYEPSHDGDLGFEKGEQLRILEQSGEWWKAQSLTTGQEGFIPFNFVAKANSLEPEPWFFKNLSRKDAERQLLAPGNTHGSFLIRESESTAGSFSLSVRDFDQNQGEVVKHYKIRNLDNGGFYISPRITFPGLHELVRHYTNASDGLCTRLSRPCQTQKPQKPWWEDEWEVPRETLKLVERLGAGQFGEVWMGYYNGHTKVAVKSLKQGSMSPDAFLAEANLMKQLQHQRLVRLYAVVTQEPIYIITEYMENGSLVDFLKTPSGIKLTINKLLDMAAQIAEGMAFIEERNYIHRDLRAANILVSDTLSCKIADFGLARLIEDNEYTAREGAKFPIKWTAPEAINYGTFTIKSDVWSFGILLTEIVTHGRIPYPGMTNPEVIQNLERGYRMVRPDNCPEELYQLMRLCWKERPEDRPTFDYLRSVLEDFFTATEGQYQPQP
For assay [19] the target is unchanged. As to conditions: at 1 µM.
The target of assay [20] is Leukocyte tyrosine kinase receptor (Homo sapiens) (UniProt P29376). Conditions: at 0.1 µM.
Chain of Leukocyte tyrosine kinase receptor (Homo sapiens) (P29376 whole entry): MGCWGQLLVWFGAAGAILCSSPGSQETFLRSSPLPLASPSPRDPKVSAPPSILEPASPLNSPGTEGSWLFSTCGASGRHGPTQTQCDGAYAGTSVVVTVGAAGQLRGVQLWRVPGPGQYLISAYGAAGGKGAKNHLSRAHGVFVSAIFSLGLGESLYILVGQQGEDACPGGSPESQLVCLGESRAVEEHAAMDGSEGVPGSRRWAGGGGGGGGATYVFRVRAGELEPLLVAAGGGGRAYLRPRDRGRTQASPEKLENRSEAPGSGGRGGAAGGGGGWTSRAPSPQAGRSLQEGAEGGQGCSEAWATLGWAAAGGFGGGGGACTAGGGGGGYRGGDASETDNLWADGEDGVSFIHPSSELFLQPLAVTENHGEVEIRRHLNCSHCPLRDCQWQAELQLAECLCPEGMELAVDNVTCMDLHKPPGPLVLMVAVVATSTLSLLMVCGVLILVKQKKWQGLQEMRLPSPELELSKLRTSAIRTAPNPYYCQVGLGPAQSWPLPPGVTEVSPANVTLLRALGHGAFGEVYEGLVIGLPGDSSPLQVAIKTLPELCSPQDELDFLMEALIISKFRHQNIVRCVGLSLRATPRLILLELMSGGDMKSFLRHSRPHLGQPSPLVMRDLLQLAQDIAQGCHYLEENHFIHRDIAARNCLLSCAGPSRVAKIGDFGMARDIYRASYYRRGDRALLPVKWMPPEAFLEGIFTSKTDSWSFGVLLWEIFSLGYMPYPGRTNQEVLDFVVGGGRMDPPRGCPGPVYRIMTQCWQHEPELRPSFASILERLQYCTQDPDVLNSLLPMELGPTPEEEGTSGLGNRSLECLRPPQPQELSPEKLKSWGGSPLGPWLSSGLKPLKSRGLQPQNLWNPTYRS

Chain of Mast/stem cell growth factor receptor Kit (Homo sapiens), P10721 [V560G] (P10721 whole entry V560G): as the sequence (P10721 whole entry D816V) above, with V560G, V816D counted along it
Chain of Mast/stem cell growth factor receptor Kit (Homo sapiens) (P10721 whole entry): as the sequence (P10721 whole entry D816V) above, with V816D counted along it

For the molecule `COc1cccc(Nc2nccc(-c3cnn4ncccc34)n2)c1`, the inhibition in assay [1] is 6.45%; in [2], -0.13%; in assay [3] it was 13.2%; in [4] it was 1.95%; in [5], 29.2%; in [6], 2.03%. Also, the inhibition in assay [7] is 44.2%; in assay [8] it was 9.69%; in assay [9], 42.1%; in [10] it was 89.5%; in assay [11] it was 99.3%; in [12], -1.05%. Moreover, the inhibition was determined as 4.28% in assay [13]; 60.9% in [14]; 95.3% in [15]; 40.2% in assay [16]; 78.3% in assay [17]; 3.11% in assay [18]. Besides, the values for the inhibition in [19] and in assay [20] were 11.2% and 4.15%, respectively.
For the molecule `O=C(O[C@H]1CN[C@H](C#Cc2cc3ncnc(Nc4ccc(OCc5cccc(F)c5)c(Cl)c4)c3s2)C1)N1CCOCC1`, the inhibition is 2.04% in assay [1]; 5.13% in [2]; 13.7% in [3]; 0.79% in assay [4]; 1.3% in [5]; -0.56% in assay [6]. The inhibition was -2.5% in assay [7]; 2.63% in assay [8]; 7.79% in assay [9]; 5.01% in assay [10]; 6.15% in [11]; 7.97% in assay [12]. The inhibition in [13] is 7.17%; in assay [14], 4.04%; in assay [15], 5.91%; in assay [16], -2.49%; in [17], -1.75%; in assay [18], 1.76%. For the same molecule, the inhibition in assay [19] amounted to 1.88%; in [20], 4.09%.
For `O=C(O[C@H]1CN[C@H](C#Cc2cc3ncnc(Nc4ccc5c(cnn5Cc5ccccc5)c4)c3s2)C1)N1CCOCC1`, the inhibition in assay [1] was -0.49%; in [2] it was 0.1%; in assay [3] it was 3.26%; in [4], -0.37%; in assay [5] it was -1.59%; in assay [6], -0.78%. The inhibition in assay [7] was 1.24%; in [8], -0.01%; in assay [9], 8.91%; in assay [10], -3.59%; in assay [11] it was 0.9%; in assay [12], -4.43%. Further, the inhibition in assay [13] is -0.62%; in assay [14] it was -1.83%; in [15] it was -1.48%; in assay [16] it was -1.18%; in assay [17] it was -0.48%; in [18], 0.34%. Further, the inhibition in [19] is 6.67%; in [20], 0.04%.
`O=C1Nc2ccccc2/C1=C1\CCc2cc(O)ccc21`: the inhibition in assay [1] was 14.6%; in assay [2] it was 3.42%; in [3] it was 12.7%; in assay [4], 1.74%; in [5], 3.79%; in assay [6] it was -0.09%. The inhibition in [7] is 13.3%; in assay [8], 10.5%; in [9] it was 37.8%; in [10] it was 66.3%; in [11], 93.7%; in assay [12] it was 4.08%. The inhibition in assay [13] was 1.34%; in assay [14] it was 39.3%; in [15] it was 88.1%; in assay [16] it was 6.44%; in [17], 41.6%; in assay [18] it was 3.68%. Moreover, the inhibition in [19] amounted to 8.53%; in assay [20] it was 7.84%.
For `CC1=C(C(=O)Nc2ccc3[nH]ncc3c2)C(c2ccc(F)cc2)N=C(c2ccc(C(F)(F)F)nc2)N1` (stereo not given), the inhibition in [1] amounted to 2.33%; in [2] it was 1.34%; in assay [3] it was 1.91%; in [4], 1.27%; in assay [5], 2.08%; in [6], 0.58%. Moreover, the inhibition in assay [7] was 1.34%; in [8], 5.88%; in assay [9], 9.39%; in assay [10], 4.11%; in assay [11], 5.44%; in assay [12] it was -0.02%. Further, the inhibition in assay [13] is -2.78%; in assay [14] it was 1.78%; in assay [15] it was 1.33%; in assay [16] it was 1.39%; in assay [17], 3.28%; in assay [18], 3.06%. In addition, the inhibition came out at 2.27% in [19] and 1.67% in assay [20].
For the molecule `CNC(=O)c1cncc(/C=C/c2ccccc2C)c1`, the inhibition in [1] is 2.59%; in assay [2], 6.31%; in assay [3], 12.7%; in assay [4], 1.48%; in assay [5], 1.45%; in assay [6], -0.66%. Moreover, the inhibition in [7] is 0.49%; in assay [8], 4.29%; in [9], 7.71%; in assay [10], 5.02%; in assay [11], 14.5%; in [12], 1.55%. In addition, the inhibition in assay [13] came out at 3.24%; in assay [14], 3.26%; in assay [15] it was 4.48%; in assay [16] it was 3.49%; in assay [17] it was 5.75%; in [18] it was 1.99%. In addition, the inhibition worked out at 7.19% in [19] and 2.41% in assay [20].
With `c1cnn2ncc(-c3ccnc(NCCCN4CCOCC4)n3)c2c1`, the inhibition was 0.08% in assay [1]; 2.8% in [2]; 4.8% in assay [3]; 2.27% in assay [4]; 1.4% in assay [5]; -1.85% in assay [6]. In addition, the inhibition in assay [7] was -2.75%; in assay [8], 5.58%; in assay [9], 6.83%; in [10], 5.59%; in assay [11] it was 5.88%; in assay [12], 6.89%. Also, the inhibition in assay [13] is 4.06%; in assay [14], 9.96%; in assay [15] it was 3.97%; in assay [16], -0.98%; in [17], -1.13%; in assay [18], 1.55%. For the same molecule, the inhibition in [19] was 1.64%; in assay [20] it was 2.87%.
For the molecule `Cc1nnc(-c2cccc(-c3ccc(C(=O)NCC4CC4)cc3)c2)o1`, the inhibition in assay [1] is 2.05%; in assay [2], 2.76%; in [3] it was 9.78%; in [4] it was 1.87%; in assay [5], 2.79%; in assay [6] it was -1.21%. In addition, the inhibition in assay [7] turned out to be 0.46%; in assay [8], 6.85%; in assay [9], 9.47%; in assay [10] it was 7.19%; in assay [11], 9.77%; in assay [12], 1.04%. Besides, the inhibition in [13] is 7.79%; in assay [14], 5.46%; in assay [15], 5.66%; in assay [16], 0.29%; in assay [17] it was 2.8%; in assay [18], 2.77%. The values for the inhibition in [19] and in assay [20] were 2.64% and 4.15%, respectively.
`CCS(=O)(=O)c1ccc(OC)c(Nc2ncc(-c3cccc(C(C)=O)c3)o2)c1`: the inhibition in assay [1] is 2.71%; in assay [2] it was 0.61%; in [3], 6.56%; in [4] it was 0.16%; in assay [5] it was 1.8%; in assay [6], -1.13%. The inhibition came out at 1.72% in assay [7]; 16.4% in [8]; 58.9% in [9]; 19.7% in assay [10]; 71.4% in assay [11]; 5.74% in assay [12]. The inhibition is 12.1% in assay [13]; -0.79% in [14]; 10.7% in assay [15]; 3.47% in assay [16]; 13% in assay [17]; 2.7% in assay [18]. The inhibition is 25.4% in [19] and 2.87% in assay [20].
